Measured values published in published antibiotic growth screens (doi:10.1016/j.cell.2020.01.021).
In all, about 2,300 compounds were measured (“relative growth”: median about 1, lowest 2% from about 0.046 on). Not all results are given here.

test system: E. coli BW25113; assay: relative growth (fraction of control); higher = less inhibition; details: 50 µM

Structure (SMILES) | relative growth
CC12CCC3C(=CCc4cc(O)ccc43)C1CCC2=O (stereo unspecified) | 0.988
CCC1OC(=O)C(C)C(OC2CC(C)(OC)C(O)C(C)O2)C(C)C(OC2OC(C)CC(N(C)C)C2O)C(C)(O)CC(C)C(=O)C(C)C(O)C1(C)O.CCCCCCCCCCCCCCCCCC(=O)O (stereo unspecified) | 0.665
NCCCC(N)C(=O)O.NCCCC(N)C(=O)O.O=C(O)CCC(=O)C(=O)O | 1.09
C=CC1CN2CCC1CC2C(O)c1ccnc2ccc(OC)cc12 (stereo unspecified) | 1.02
Cc1ccsc1C=CC1=NCCCN1C.O=C(O)CC(O)(CC(=O)O)C(=O)O | 0.986
CN(C)C1C(O)=C(C(N)=O)C(=O)C2(O)C(O)=C3C(=O)c4c(O)cccc4C(C)(O)C3CC12.Cl (stereo unspecified) | 0.0522
CN1CCN(C2=Nc3ccccc3Oc3ccc(Cl)cc32)CC1.O=C(O)CCC(=O)O | 1.08
C#CCCCCCCCCCCCC(O)CC(O)COC(C)=O.C=CCCCCCCCCCCCC(O)CC(O)COC(C)=O (stereo unspecified) | 1.03
CCN(CC)CCOCCOC(=O)C1(c2ccccc2)CCCC1.O=C(O)CC(O)(CC(=O)O)C(=O)O | 1.08
CN(C)CCC(c1ccc(Cl)cc1)c1ccccn1.O=C(O)C=CC(=O)O (stereo unspecified) | 0.967
CCCCCCc1ccc(O)cc1O.Nc1c2ccccc2nc2ccccc12 | 0.591
Cl.N[C@H](Cc1ccccc1)C(=O)O | 1
O=C(O)C(O)C(O)C(=O)O.OCc1cccnc1 (stereo unspecified) | 1.06
CNCC(O)C(O)C(O)C(O)CO.Cc1c(Nc2ncccc2C(=O)O)cccc1C(F)(F)F | 1.04
CCCCCNC(=N)NN=Cc1c[nH]c2ccc(OC)cc12.O=C(O)C=CC(=O)O | 0.879
CCN(CC)CCOCCOC(=O)C(CC)(CC)c1ccccc1.O=C(O)CC(O)(CC(=O)O)C(=O)O | 1.1

Structure (SMILES) | relative growth
CN1CCCN=C1C=Cc1cccs1.O=C(O)c1cc2ccccc2c(Cc2c(O)c(C(=O)O)cc3ccccc23)c1O | 1.13
CCC1OC(=O)CC(O)C(C)C(OC2OC(C)C(OC3CC(C)(O)C(O)C(C)O3)C(N(C)C)C2O)C(CC=O)CC(C)C(=O)C=CC(C)=CC1COC1OC(C)C(O)C(OC)C1OC.O=C(O)C(O)C(O)C(=O)O (stereo unspecified) | 1.09
CC(=O)OC1CC2(C)C(CC(O)C3C4(C)CCC(O)C(C)C4CCC32C)C1=C(CCC=C(C)C)C(=O)O (stereo unspecified) | 1.12
NNC(=O)c1ccncc1.Nc1ccc(C(=O)O)c(O)c1 | 0.943
O=C(O)CCC(=O)O.O=C(OC1CN2CCC1CC2)N1CCc2ccccc2C1c1ccccc1 (stereo unspecified) | 1.02
CCC(=O)OC1C(OC2C(C)C(OC3CC(C)(OC)C(O)C(C)O3)C(C)C(=O)OC(CC)C(C)(O)C(O)C(C)C(=O)C(C)CC2(C)O)OC(C)CC1N(C)C.CCCCCCCCCCCCOS(=O)(=O)O (stereo unspecified) | 0.953
Oc1ccc(Cl)c2cccnc12 | 0.421
CN1CCc2nc(C(=O)NC3CC(C(=O)N(C)C)CCC3NC(=O)C(=O)Nc3ccc(Cl)cn3)sc2C1.Cc1ccc(S(=O)(=O)O)cc1.O (stereo unspecified) | 1.01
CC(=O)c1ccc2c(c1)N(CCCN1CCN(CCO)CC1)c1ccccc1S2.O=C(O)C=CC(=O)O | 1.17
CC(=O)OCC(=O)C1(O)C(C)CC2C3CCC4=CC(=O)C=CC4(C)C3(F)C(O)CC21C (stereo unspecified) | 0.913
OCC(O)C(O)C(OC1OC(CO)C(O)C(O)C1O)C(O)CO (stereo unspecified) | 0.991
CC1CC2C3CCC4=CC(=O)C=CC4(C)C3(F)C(O)CC2(C)C1(O)C(=O)COP(=O)([O-])[O-].[Na+].[Na+] (stereo unspecified) | 1.1
CN1C(C)(C)CCCC1(C)C.O=C(O)C(O)C(O)C(=O)O | 0.993
CN(C)CCN(Cc1ccccc1)c1ccccn1.O=C(O)CC(O)(CC(=O)O)C(=O)O | 0.763
CCC(=C(c1ccccc1)c1ccc(OCCN(C)C)cc1)c1ccccc1.O=C(O)CC(O)(CC(=O)O)C(=O)O | 0.642
